Screens: PubChem, The Scripps Research Institute Molecular Screening Center
FBW7 act: activators of human E3 ligase FBW7. normalized activity (activation), % at 26.1 µM. Q969H0. AlphaScreen FBW7–phospho-cyclin E peptide binding, activator screen. hit rate 0.13% among 650,000; in the data active means normalized activity above about 1.9%;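 further: purified mutant Fbw7 with reduced substrate affinity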
MITF primary: blocks human microphthalmia-associated transcription factor | O75030 | AID 1259374 | hit rate 0.91% among 650,000 | inhibition, % at 2.6 µM | AlphaScreen MITF homodimerization, bead proximity signal; in the data active means inhibition above about 50%;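 further: 0% = vehicle wells with protein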
GPR151 ag: activates the human receptor GPR151 | AID 1508602 | activation, % at 11.2 µM | Q8TDV0 | hit rate 1% among 650,000 | PathHunter beta-arrestin GPR151 cells, luminescence; in the data active means activation above about 4.9%;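 further: 0% = median of compound wells and 100% = cells with positive control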
Target sequence (Q8TDV0 whole entry, looked up): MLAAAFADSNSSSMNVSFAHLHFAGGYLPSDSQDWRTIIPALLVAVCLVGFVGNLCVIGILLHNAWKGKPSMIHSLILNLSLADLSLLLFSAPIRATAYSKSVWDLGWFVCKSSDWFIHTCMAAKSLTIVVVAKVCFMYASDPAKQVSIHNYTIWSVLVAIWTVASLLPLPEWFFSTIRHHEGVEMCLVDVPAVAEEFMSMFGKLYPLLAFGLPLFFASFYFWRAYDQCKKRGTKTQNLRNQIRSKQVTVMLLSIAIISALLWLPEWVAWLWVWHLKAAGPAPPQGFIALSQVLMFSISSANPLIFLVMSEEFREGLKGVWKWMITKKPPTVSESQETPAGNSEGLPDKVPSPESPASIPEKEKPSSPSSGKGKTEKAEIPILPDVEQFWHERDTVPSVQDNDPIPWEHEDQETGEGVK
TEAD-YAP inh: TEAD-YAP interaction inhibition | HEK-TIYL cells, TEAD-Gal4/YAP UAS-luciferase luminescence | inhibition, % at 9.12 µM | hit rate 1.4% among 640,000; in the data active means inhibition above about 32%;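 further: 0% = median of test compound wells and 100% = reference inhibitor wells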
* hit, by the source's call; . = no result shown; ! = not confirmed by another sample. An excerpt weighted towards active compounds, which were near 3.5% of everything screened.

SMILES | FBW7 act | MITF primary | GPR151 ag | TEAD-YAP inh
O=C(c1ccccc1)c1cc(Cl)ccc1N1C(=O)C2C3CCC(C3)C2C1=O (centres undefined) | 0 | -2 | 2 | -2
C[C@H]1C(=O)O[C@@H]2CCN3CC=C(COC(=O)[C@](C)(O)[C@]1(C)O)[C@H]23 | 0 | 12 | -4 | 74*!
CCOC(=O)C1=C(NC(=S)NC(=O)c2ccccc2)c2ccccc2CC12CCCC2 | 0 | 17 | 0 | 41*
CCOC(=O)C(O)(c1csc(N)n1)c1c(C)nn(-c2ccc(C)cc2)c1N (centres undefined) | 0 | 2 | 1 | -14
Cc1c(O)c(O)cc2c1CC=C1[C@@]2(C)CC[C@@]2(C)C3C[C@](C)(C(=O)O)CC[C@]3(C)CC[C@]12C (some centres undefined) | 0 | -3 | -1 | 56*
COc1cc([C@@H]2c3cc4c(cc3[C@H](OC(C)=O)[C@H]3COC(=O)[C@@H]23)OCO4)cc(OC)c1OC | 1 | -6 | 3 | 52*
CCn1nc(-c2cccnc2)nc2c(=O)n(C)c(=O)nc1-2 | 0 | -7 | -5 | 76*
CCN1CCN(Cc2ccccc2OC)CC1 | 0 | -67 | 0 | -3
O=c1c2ccccc2[nH]c(=S)n1CCc1cnc[nH]1 | 0 | -2 | 0 | -9
O=c1[nH]c2ccccc2c(=O)n1-c1ccc(F)c(Cl)c1 | 0 | 2 | 1 | -10
COCCCn1c(-c2ccc(OC)cc2)cc(C(=O)NC2CCCC2)c1C | 0 | 6 | 0 | -8
COc1ccc(OC)c(N2C(=O)/C(=C\c3ccco3)C(=O)NC2=S)c1 | 0 | 79* | 4 | -7
O=C1NC(=S)N(c2ccc(Cl)cc2)C(=O)/C1=C/c1ccco1 | 0 | 33 | -1 | 17
Cc1ccc(C=C2C(=O)NC(=S)NC2=O)o1 | 0 | 67* | 0 | 10
COc1ccc(CN2CCN(Cc3ccc(Br)cc3)CC2)cc1Br | -1 | 33 | 0 | -3
O=C(c1ccoc1)N1CCC2(CC1)OCc1ccccc1O2 | 0 | 9 | 1 | 11
C[C@@H]1C[C@@H]([C@H](O)CC2CC(=O)NC(=O)C2)C(=O)[C@@H](C)C1 | 0 | -9 | -3 | 98*
Cc1ccc(Cn2ccsc2=N)cc1 | 0 | 0 | -1 | -6
Cc1noc(C)c1CN1CCN(C(=O)Cc2ccc(SC(C)C)cc2)CC1 | 0 | -1 | 1 | 1
CC(C)[C@]12O[C@H]1[C@@H]1O[C@]13[C@]1(O[C@H]1C[C@H]1C4=C(CC[C@@]13C)C(=O)OC4)[C@@H]2O | 0 | 3 | 1 | 90*
CC1=CC(=C2C(=O)NC(=S)NC2=O)C=C(C(F)(F)F)N1Cc1ccccc1 | 0 | -9 | 0 | 52*
COc1cc(C=C2C(=O)NC(=S)NC2=O)ccc1OCc1cccc(C(=O)O)c1 | 0 | -20 | -8 | 85*
CC[C@@]1(O)C(=O)OCc2c1cc1n(c2=O)Cc2cc3c(O)cccc3nc2-1 | 0 | 34 | -2 | 78*
CC(=O)[O][Hg][c]1ccccc1 | 0 | -4 | 1 | 98*
O=C(O)C1C2CC3CC(C2)CC1(n1ncc(Cl)c(Cl)c1=O)C3 (centres undefined) | 0 | 6 | -1 | 5
SMILES | FBW7 act | MITF primary | GPR151 ag | TEAD-YAP inh
CC1CCCC(N2CCN(C(=O)COc3ccccc3)CC2)C1 (centres undefined) | 0 | 25 | 0 | 3
CC1(C)C(c2ccccn2)=[N+]([O-])C(c2cccnc2)N1O (centres undefined) | 0 | 24 | -1 | 5
Cc1ccc2oc(C(=O)OC(C)C(C)CN(C)C)cc2c1 (centres undefined) | 2.5* | 10 | -2 | 17
CN(N=O)c1ccc(O)c(O)c1 | 0 | 77* | 1 | 2
O=C1NC(=O)N(c2ccc(Br)cc2)C(=O)/C1=C/c1ccc(O)cc1 | 0 | 16 | 2 | -1
Cc1cc([N+](=O)[O-])c2ccccc2[n+]1[O-] | 0 | -7 | -2 | 92*
CC1CCC(C(C)C)C(OC(=O)Cn2c(COc3ccccc3)[n+](C)c3ccccc32)C1 (centres undefined) | 0 | -11 | 2 | 37*
OCCC1CN(Cc2ccccc2F)CCN1Cc1ccccc1 (centres undefined) | 0 | -19 | 0 | 5
CN(C)C(=S)SSC(=S)N(C)C | 0 | -12 | 1 | 34*
CSc1ccc(CN2CCN(C(=O)COc3ccc(Cl)cc3)CC2)cc1 | 0 | -7 | 1 | 15
CC(C)C/C(=N/O)c1c[nH]c2ccccc12 | 0 | -4 | 2 | -4
CCC[C@@H]1NC(=O)[C@H]2CN(Cc3ccccn3)CCN2C1=O | 0 | 27 | 1 | 8
O=C1NC(=S)N(c2ccccc2)C(=O)/C1=C\C=C\c1ccco1 | -1 | 75* | -1 | -2
O=C1NC(=S)N(Cc2ccco2)C(=O)/C1=C\c1cccs1 | -1 | 82* | 2 | -2
O=C(Oc1ccc([N+](=O)[O-])c2cccnc12)c1cccc(S(=O)(=O)N2CCOCC2)c1 | -1 | 72* | 1 | 6
CSc1cc(C)c2c(c1)COC1(CCN(C(=O)c3ccco3)CC1)O2 | 0 | -12 | -1 | 3
Cc1nc2sc(N)n[n+]2c(C)c1Cl | 0 | -3 | -1 | -1
O=C1NC(=S)NC(=O)C1=Cc1ccc(-c2ccc(Cl)c(C(=O)O)c2)o1 | -1 | 69* | 1 | -6
NC(N)=N/N=C/C(=N/N=C(N)N)c1ccccc1 | 0 | 19 | 1 | -4
CC(C)N(CCNCC(=O)Nc1ccc(C#N)c(Cl)c1)C(C)C | 0 | 20 | 1 | -2
C=CCN1C(=O)/C(=C\c2cc(Cl)c(O)c(OC)c2)C(=O)NC1=S | 0 | -8 | 1 | -2
C[C@]12CC[C@H](O)C[C@H]1CC[C@@H]1[C@@H]2CC[C@]2(C)[C@@H](C3=CC(=O)OC3)[C@@H](O)C[C@]12O | 0 | 22 | -1 | 95*
CCC(C)N1CCN(Cc2cccc(Cl)c2)CC1 (centres undefined) | 0 | 27 | 1 | 3
CN1CC=C(c2noc(CCC(=O)Nc3cccc(Cl)c3)n2)CC1 | 1.9* | 36 | -1 | 11
N#Cc1ccc(NC(=O)COC(=O)Cc2cccc3ccccc23)cc1Cl | 0 | 14 | -2 | 4
Cn1ncnc2c(=O)n(C)c(=O)nc1-2 | 0 | 10 | -7 | 99*
